# From PubChem BioAssay AID1053128 (The Scripps Research Institute Molecular Screening Center, 2014)
# Values without a mark were called inactive. The rule behind the calls is not given here.
# Test: fibrin DD(E) binders, counter-screen IC50, biochemical, fluorescence polarization, dose response, counter-screen for fibrin DD(E)-Tn6 binding project, late-stage follow-up (AID 1053128)
# Conditions: Fluorescence polarization counterscreen, Tn6 peptide/DD(E) assay
row,SMILES,IC50 [µM]
1,Cc1cc(C)c(S(=O)(=O)NCCn2c(C)cc3ccccc32)c(C)c1,> 83.3
2,Cc1cc2cc(CNC(=O)c3ccc(S(=O)(=O)N4CCOCC4)cc3)ccc2n1C,> 83.3
3,COc1ccc2ccccc2c1C(O)c1nccn1C (stereo not given),> 83.3
4,Cc1cc2cc(CNS(=O)(=O)c3ccc4ccccc4c3)ccc2n1C,> 83.3
5,O=C(O)CCCNc1cc(N2CCN(C(=O)c3ccco3)CC2)c2noc3c2c1C(=O)c1ccccc1-3,> 83.3
6,CN1C(=O)NC(c2ccccc2[N+](=O)[O-])C2=C1CCCC2=O (stereo not given),> 83.3
7,N#CC1=C(N)Oc2ccc3ccc(O)cc3c2C1c1ccsc1 (stereo not given),> 83.3
8,Cc1cc2c(cc1S(=O)(=O)N1CCN(c3cccc(C)c3C)CC1)OCCN2C,> 83.3
9,CCn1c(CSc2n[nH]c(N)n2)nc2cc(C(=O)O)ccc21,> 83.3
10,NS(=O)(=O)c1ccc(NS(=O)(=O)c2ccc(NC(=O)c3ccc(-c4ccccc4)cc3)cc2)cc1,> 83.3
